Source: PubChem
In the library only some 1.6% were active in any assay of this set; here they are far more common.
KCNQ2 inh: rat KCNQ2 potassium channel inhibitors, primary screen, cell-based, CHO-K1, FluxOR thallium flux, B-score. Potassium voltage-gated channel subfamily KQT member 2 (Rattus norvegicus), O88943. 20 min; active compounds read low. AID 2156, 2009. hit rate 1.1% among 310,000. B-score at 10 µM;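 active = fluorescence ratio B-score at most minus 3 library SDs, with starting brightness B-score within 2 library SDs, cut at about -5.5 in these data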
KCNQ2 enhance: potentiators of rat KCNQ2 potassium channel | AID 2239, 2010 | hit rate 0.54% among 310,000 | Potassium voltage-gated channel subfamily KQT member 2 (Rattus norvegicus), O88943 | CHO-K1 KCNQ2, FluxOR thallium flux fluorescence; active compounds read high | B-score at 10 µM;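 active = fluorescence ratio B-score at least 3 SD of library B-scores, with initial fluorescence B-score within 3 of them, cut at about 5.3 in these data; same plate scores as AID 2156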;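 also: B-score of peak minus minimum over baseline fluorescence ratio after K+ and Tl+ stimulus; positive B-score means potentiation of KCNQ2 with more thallium influx and brighter signal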
KCNQ2 inh conf: rat KCNQ2 potassium channel inhibitors, confirmation, cell-based, thallium flux | activity change, negative = inhibition, % at 10 µM | hit rate 57% among 1,000 | shares compounds with KCNQ2 inh | KCNQ2-expressing cells, inhibition; active compounds read low;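 also: 0% = vehicle wells and values are ratio percent relative to vehicle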
KCNQ1 spec: human KCNQ1 channel inhibition, counter-screen for KCNQ2 inhibitor project, cell-based, FluxOR thallium flux | shares compounds with KCNQ2 inh | KCNQ1-expressing cells, FluxOR thallium flux fluorescence; active compounds read low | activity change, negative = inhibition, % at 10 µM | hit rate 15% among 1,000;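 active = activity change at least 3 SD of negative controls below their mean in both duplicate wells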;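 also: CHO cells stably transfected with KCNQ1 and depolarized by potassium stimulus; peak minus minimum fluorescence over baseline after thallium addition; 0% = vehicle negative control and -100% = blank without thallium stimulus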
Target sequence (P51787 whole entry, looked up): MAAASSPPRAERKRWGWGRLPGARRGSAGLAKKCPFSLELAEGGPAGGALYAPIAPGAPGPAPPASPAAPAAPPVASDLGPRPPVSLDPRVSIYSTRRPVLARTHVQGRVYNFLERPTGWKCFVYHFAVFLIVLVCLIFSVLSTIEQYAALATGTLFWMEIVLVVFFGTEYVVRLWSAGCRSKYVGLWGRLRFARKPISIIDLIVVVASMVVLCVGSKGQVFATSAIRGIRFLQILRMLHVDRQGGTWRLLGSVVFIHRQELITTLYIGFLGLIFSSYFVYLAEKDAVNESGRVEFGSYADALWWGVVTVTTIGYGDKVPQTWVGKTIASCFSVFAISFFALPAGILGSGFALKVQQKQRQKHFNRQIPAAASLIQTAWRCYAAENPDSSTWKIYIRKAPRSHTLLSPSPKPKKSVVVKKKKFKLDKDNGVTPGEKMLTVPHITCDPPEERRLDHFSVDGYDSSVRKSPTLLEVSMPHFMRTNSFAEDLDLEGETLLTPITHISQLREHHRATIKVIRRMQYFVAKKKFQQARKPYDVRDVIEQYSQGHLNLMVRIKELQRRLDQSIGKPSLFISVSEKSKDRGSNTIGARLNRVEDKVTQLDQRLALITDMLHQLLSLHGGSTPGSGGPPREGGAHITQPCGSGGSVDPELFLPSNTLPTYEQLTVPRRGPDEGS
CHO parental ctr: thallium flux change in parental CHO cells, counter-screen for KCNQ2 inhibitor project | shares compounds with KCNQ2 inh | active compounds read low | activity change, % at 10 µM | hit rate 14% among 1,000 | AID 493029, 2011;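 also: 0% = vehicle negative controls with stimulus buffer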
KCNQ2 inh confirm: rat KCNQ2 channel inhibitors, confirmation, cell-based, automated patch clamp, single concentration; shares compounds with KCNQ2 inh; KCNQ2-expressing cells, automated patch clamp current; calls only at 10 µM; hit rate 49% among 550
Active calls of the source: *. Unless noted, no rule for the calls is given here.

What do the screens show for `CCc1ccc(-c2csc(NC(=O)C3CCCO3)c2C(=O)OC(C)C)cc1` (centres undefined)?
KCNQ2 inh: -8.3*; KCNQ2 enhance: -8.3; KCNQ2 inh conf: -29%*; KCNQ1 spec: inactive; CHO parental ctr: inactive

Results for Cc1ccc(C(=O)NCCNS(=O)(=O)c2ccccc2[N+](=O)[O-])cc1 ?
KCNQ2 inh: inactive

Results for COC(=O)c1c(NC(=O)CN2CCCc3ccccc32)sc(C)c1C ?
KCNQ2 inh: -7.7*; KCNQ2 enhance: -7.7; KCNQ2 inh conf: -38%*; KCNQ1 spec: -33%*; CHO parental ctr: -33%*; KCNQ2 inh confirm: inactive

What do the screens show for `Cc1ccc(S(=O)(=O)NCc2cn3c(C)csc3n2)cc1`?
KCNQ2 inh: inactive; KCNQ2 enhance: 0.73

How did CCCCc1nnc(NC(=O)CN2C(=O)NC3(CCCCC3)C2=O)s1 do in these assays?
KCNQ2 inh: inactive

What do the screens show for `CCNC(=O)N(C)c1nncnc1C(=O)NC`?
KCNQ2 inh: inactive; KCNQ2 enhance: 1.5

Results for Cc1cc(CN(C)C)c(O)c(C2(C)CCCCC2)c1 ?
KCNQ2 inh: -9.1*; KCNQ2 enhance: -9.1; KCNQ2 inh conf: inactive; KCNQ1 spec: inactive; CHO parental ctr: inactive

How did O=C(Nc1ccc(S(=O)(=O)Nc2ncccn2)cc1)C1=NN(c2ccccc2)C(=O)CC1 do in these assays?
KCNQ2 inh: inactive; KCNQ2 enhance: 1.4

How did COc1ccc(/C=C(/C(=O)c2cccs2)N2C=CC=CC2=C(C#N)C#N)cc1 do in these assays?
KCNQ2 inh: -7.9*; KCNQ2 enhance: -7.9; KCNQ2 inh conf: -42%*; KCNQ1 spec: inactive; CHO parental ctr: inactive; KCNQ2 inh confirm: inactive

What do the screens show for `Cc1ccc(NC(=O)CN(C)C(=O)c2cccc(S(=O)(=O)NCc3ccccc3)c2)cc1`?
KCNQ2 inh: inactive; KCNQ2 enhance: 0.97

How did Cn1c(=O)c2c(ncn2CC(=O)Nc2nccs2)n(C)c1=O do in these assays?
KCNQ2 inh: inactive; KCNQ2 enhance: 0.69

What do the screens show for `FC(F)(F)c1cccc(Cn2c3[n+](c4ccc(C(F)(F)F)cc42)CCCCC3)c1`?
KCNQ2 inh: inactive

Results for NC(N)=N/N=C/c1cccc(Cl)c1Cl ?
KCNQ2 inh: inactive

How did CCOc1ccc(OCc2ccc(C(=O)N3CCCCC3)o2)cc1 do in these assays?
KCNQ2 inh: inactive; KCNQ2 enhance: 0.18

Results for CCN1CCc2nc3ccccc3c(C(=O)Nc3ccc(F)cc3)c2C1 ?
KCNQ2 inh: -9.4*; KCNQ2 enhance: -9.4; KCNQ2 inh conf: inactive; KCNQ1 spec: inactive; CHO parental ctr: inactive

Results for CC(C)N(C(=O)c1nn(C)c2c1CSc1ccccc1-2)C1CCCCC1 ?
KCNQ2 inh: -8.7*; KCNQ2 enhance: -8.7; KCNQ2 inh conf: -26%*; KCNQ1 spec: inactive; CHO parental ctr: inactive; KCNQ2 inh confirm: inactive

Results for COc1ccc(C2NC3=C(CCC3)C3(C#N)C4(N=C(N)C23C#N)OCCO4)cc1 (centres undefined) ?
KCNQ2 inh: inactive

How did Cc1ccc(/C=C/C(=O)c2ccccc2)cc1 do in these assays?
KCNQ2 inh: inactive

How did Cc1ccc(N(C)S(=O)(=O)c2cc(-c3cnc(C4CC4)o3)ccc2C)cc1 do in these assays?
KCNQ2 inh: -7.2*; KCNQ2 enhance: -7.2; KCNQ2 inh conf: -15%*; KCNQ1 spec: inactive; CHO parental ctr: inactive; KCNQ2 inh confirm: inactive

How did CCOC(=O)Nc1ccc(Cc2ccncc2)cc1 do in these assays?
KCNQ2 inh: inactive

Results for O=C1N/C(=N/O)S/C1=C/c1cccc([N+](=O)[O-])c1 ?
KCNQ2 inh: inactive; KCNQ2 enhance: 2.1

How did Cc1ccc(-n2cc(CNCCCn3cccn3)c(-c3cccc(C)c3)n2)cc1 do in these assays?
KCNQ2 inh: inactive

Results for O=C(/C=C/c1ccc(Cl)cc1)N(c1ccccn1)C1CCCCC1 ?
KCNQ2 inh: -8.1*; KCNQ2 enhance: -8.1; KCNQ2 inh conf: -44%*; KCNQ1 spec: -35%*; CHO parental ctr: -34%*; KCNQ2 inh confirm: active

Results for Cc1ccc(OCCNC(=O)CCc2ccccc2)cc1C ?
KCNQ2 inh: inactive; KCNQ2 enhance: 0.6

Results for CC1CCc2c(sc3nn[nH]c(=O)c23)C1 (centres undefined) ?
KCNQ2 inh: inactive; KCNQ2 enhance: 0.14

How did Cc1ccc(C(=O)N2CCN(c3ccc(F)cc3)CC2)cc1S(=O)(=O)N1CCCCC1 do in these assays?
KCNQ2 inh: inactive

What do the screens show for `COc1ccc(OC)c(S(=O)(=O)NCCS(=O)(=O)N2CCN(c3ccccc3)CC2)c1`?
KCNQ2 inh: inactive

What do the screens show for `CCN(CC)CCNC(=O)c1cc2c(-c3ccc(Cl)cc3)nn(C)c2s1`?
KCNQ2 inh: inactive

How did COC(=O)c1c(NC(=O)Cc2cccs2)sc2c1CCCC2 do in these assays?
KCNQ2 inh: -8.4*; KCNQ2 enhance: -8.4; KCNQ2 inh conf: -30%*; KCNQ1 spec: inactive; CHO parental ctr: inactive; KCNQ2 inh confirm: inactive

How did O=C(NC12CC3CC(CC(C3)C1)C2)N(Cc1ccccc1)Cc1ccncc1 do in these assays?
KCNQ2 inh: -11*; KCNQ2 enhance: -11; KCNQ2 inh conf: -34%*; KCNQ1 spec: inactive; CHO parental ctr: inactive; KCNQ2 inh confirm: active

How did Cc1cc(C)c(OCC(=O)N2CC=C(c3ccccc3)CC2)c(C)c1 do in these assays?
KCNQ2 inh: -6.9*; KCNQ2 enhance: -6.9; KCNQ2 inh conf: -29%*; KCNQ1 spec: inactive; CHO parental ctr: inactive; KCNQ2 inh confirm: inactive

What do the screens show for `COC(=O)C(Cc1ccccc1)NC(=O)CCc1c[nH]c2ccccc12` (centres undefined)?
KCNQ2 inh: inactive

Results for Cc1cc2nc3n(c2cc1C)CC1CC(C(=O)NCc2cccc(C(F)(F)F)c2)N(C)C31 (centres undefined) ?
KCNQ2 inh: inactive; KCNQ2 enhance: 0.7

How did CCCCN(CC)CCNC(=O)c1cc2c(-c3ccc(Cl)cc3)nn(C)c2s1 do in these assays?
KCNQ2 inh: -8.4*; KCNQ2 enhance: -8.4; KCNQ2 inh conf: -35%*; KCNQ1 spec: inactive; CHO parental ctr: inactive; KCNQ2 inh confirm: inactive

Results for CCOc1ccc2nc(SCC(=O)Nc3ccc(S(=O)(=O)N4CCCC4)cc3)c(C)cc2c1 ?
KCNQ2 inh: -8.5*; KCNQ2 enhance: -8.5; KCNQ2 inh conf: inactive; KCNQ1 spec: inactive; CHO parental ctr: inactive
